# IL-1B inflam inh – qHTS for Inhibitors of Inflammasome Signaling: IL-1-beta AlphaLISA Primary Screen; THP-1 LPS/ATP IL-1B secretion, AlphaLISA, 16 h; active compounds read low; activity change, % at 57.5 µM; 4.7% of 360,000 active; in the data active = activity change below about -50%; inconclusive = mostly about -30% to -49%
#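 THP-1 cells pretreated 1 hr with compounds (up to 57.5 uM final), then stimulated with LPS (250 ng/mL final) plus ATP (1.25 mM final); secreted IL-1B measured by AlphaLISA after 16 hr, decreased signal indicating inhibition.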
# HT1080 IDH1KD tx – qHTS for induction of synthetic lethality in tumor cells producing 2HG: qHTS for the HT-1080-IDH1KD cell line; HT-1080 IDH1 knockdown viability, ATP luminescence, 48 h; Potency, µM (series often up to 46.1 µM), hits mostly cytotoxic; 2% of 360,000 active; AID 686971, 2013
#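 Knockdown cells (IDH1KD HT-1080) received compounds 2 h after plating at 750 cells/well and were kept 48 h at 37 °C in 5% FBS RPMI. A CellTiter-Glo luminescence read gave % activity for curve fitting.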
# uPA generation – qHTS for Inhibitors of Cell Surface uPA Generation. cell surface uPA generation assay, qHTS. Potency, µM (highest dose often 38.3 µM), most hits filed as inhibitors. 0.31% of 330,000 active; active = well fitted inhibition curve with a large enough effect; inconclusive = small, poorly fitted or top-dose-only effect; inactive = no such curve, though single readings can be large or run the other way; tested in mouse RAW 264.7 cells; also: nearly all actives have a fitted effect of over 55% in size
# HT1080NT lethal – qHTS for induction of synthetic lethality in tumor cells producing 2HG: qHTS for the HT-1080-NT fibrosarcoma cell line. HT-1080-NT fibrosarcoma viability, CellTiter-Glo ATP luminescence, 48 h. Potency, µM (series often up to 46.1 µM), most hits filed as cytotoxic. 1.6% of 360,000 active;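 also: NT is the 2HG producing partner of a matched IDH1 knockdown line; nearly all actives have a fitted effect of over 55% in size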
#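 Luminescent CellTiter-Glo readout after 48 hours of compound exposure at 37 degrees C defined viability of HT-1080-NT cells. Activity was normalized to DMSO wells and cell-free media wells; concentration-response curves were fitted and assigned curve classes.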
# TDP1 cell noCPT – qHTS for Inhibitors of human tyrosyl-DNA phosphodiesterase 1 (TDP1): qHTS in cells in absence of CPT; DT40 Tdp1-/- hTDP1 cells, no CPT, ATP luminescence, 48 h; Potency, µM (series often up to 46.2 µM), actives largely listed as inhibitors; 15% of 420,000 active; AID 686978, 2013; also: nearly all actives have a fitted effect of over 55% in size
#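 Readout: luminescence from CellTiter-Glo after 30 min in the dark at RT. Cells: DT40 Tdp1-/- with stable hTDP1, 400/well. Exposure: compounds alone, ≥48 hr, 37 °C.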
# DT40 TDP1 CPT – qHTS for Inhibitors of human tyrosyl-DNA phosphodiesterase 1 (TDP1): qHTS in cells in presence of CPT; chicken DT40 Tdp1-/-;hTDP1 cells + 20 nM CPT, ATP luminescence, 48 h; Potency, µM (highest dose often 46.2 µM), most hits filed as inhibitors; 12% of 420,000 active; also: nearly all actives have a fitted effect of over 55% in size
#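 Cell growth measured by CellTiter-Glo luminescence after a minimum 48 h, 37 C compound exposure with 20 nM CPT in Tdp1-knockout DT40 cells stably expressing hTDP1, seeded 400/well; qHTS titration format.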
# Numbers stand for hits; i = inactive; ? = inconclusive; nt = no result shown; ! = not confirmed by another sample; [ ] = another dose, or the depositor's remark. Most compounds without a hit are left out; they make up all but 19% or so of the library. Unless noted, calls follow the shape of the dose curve; as a rule, active = well fitted curve in the direction sought with a large enough effect; inconclusive = small, poorly fitted or top-dose-only effect, or another doubt; inactive = no such curve, though single readings can be large; an effect the other way counts as inactive or inconclusive.
SMILES,IL-1B inflam inh,HT1080 IDH1KD tx,uPA generation,HT1080NT lethal,TDP1 cell noCPT,DT40 TDP1 CPT
Cn1c(=O)c2c(nc(NCCNC(=O)c3ccco3)n2Cc2ccc(F)cc2)n(C)c1=O,i,i,i,i,?,i
CCc1nc2ccc(C(=O)Nc3ccc4c(c3)OCC(=O)N4)cn2c1N(C)C(=O)C1CCCCC1,i,i,nt,i,?,?
COC(=O)c1cc(NCc2ccc3c(c2)OCO3)ccc1N1CCOCC1,i,i,i,i,i,i
CC(C)c1ccc(NC(=O)C2Cc3c(-c4ccc(Cl)cc4)ccnc3O2)cc1 (configuration not stated),?,?,nt,?,9.2µM,16.4µM
CCc1ccc(OCCOCC(O)CN2CCN(Cc3ccc(Cl)cc3)CC2)cc1 (configuration not stated),-52.9,?,i,?,?,18.4µM
COc1cc(C=NNC(=O)c2ccccc2-n2cccc2)ccc1O,i,i,i,?,?,26µM
CCC1=C(OC(=O)N(CC)CC)N2C(=O)OC(=NCC3CC3)[C@]2(Cc2ccccc2)[C@H]2C1=CC[C@H]1C(=O)N(C)C(=O)[C@H]12,i,i,i,i,18µM,18µM
Cc1ccc2c(c1)C(c1ccccc1)N(C(=O)c1ccccc1F)CC(=O)N2 (configuration not stated),nt,nt,nt,nt,?,18µM
O=C([C@@H]1CC=C[C@@H]2CCN(C3CC3)C(=O)[C@@H]21)N1CCN(c2ccccc2)CC1,i,i,i,i,i,i
CCOc1cc(S(=O)(=O)N2CC=C(c3ccc(F)cc3)CC2)c(OCC)cc1-n1cnnn1,i,i[9.24 µM],i,i,10µM,15µM
Nc1ccc2cc3[nH]c4cc(N)ccc4c3nc2c1,-109,?,i,?,2.3µM,2.9µM
CC(=O)N1CCc2cc(Br)cc(S(=O)(=O)CCC(=O)N3CCN(c4ccccc4)CC3)c21,nt,nt,nt,nt,i,i
Cc1ccccc1N1CCN(C2CCCN(C(=O)c3ccsc3)C2)CC1 (configuration not stated),i,i,i,i,?,?
CCOC(=O)CSc1nc2c(sc3ccccc32)c(=O)n1Cc1ccc(C)cc1,nt,nt,nt,nt,?,21µM
Clc1ccc(-n2ncc3c(N4CCCC4)ncnc32)cc1,i,i,i,i,i,i
CC1(Oc2cccnc2Cl)CCN(Cc2ccc(OC(F)(F)F)cc2)C1 (configuration not stated),-56,i,nt,i,18µM,21µM
O=C(NCc1cccs1)c1noc2c1CCCC2,i,18µM,nt,?,?,?
S=c1nc(-c2cc(Cl)ccc2Cl)[nH][nH]1,i,i,i,i,i,i
C=CCOC(=O)c1[nH]c2c(c1C)C(=O)CC(c1ccco1)C2 (configuration not stated),i,0.37µM,?,?,0.0065µM,0.021µM
CCOc1cc(N2CCOCC2)c(OCC)cc1NC(=O)c1ccc2ccccc2n1,i,i,i,i,?,?
Cc1ccc(-n2nc3c(=O)n(C(C)C(=O)NCc4ccccc4C)nc(C)c3c2C)cc1 (configuration not stated),nt,nt,nt,nt,23µM,?
Cc1nc2ccc(NS(=O)(=O)c3ccccc3F)cc2s1,i,i,i,i,?,?
CCc1ccc2[nH]c(=O)c(CN(CCN(CC)CC)C(=S)NCc3ccco3)cc2c1,-63.7,?,?,i,?,?
O=C(NCC(c1ccco1)N1CCc2ccccc21)c1ccccc1Cl (configuration not stated),i,i,i,i,?,?
COc1cc(NC(=O)c2ccc3oc(=O)c(S(=O)(=O)c4ccccc4)cc3c2)cc(OC)c1,nt,nt,nt,nt,i,i
SMILES,IL-1B inflam inh,HT1080 IDH1KD tx,uPA generation,HT1080NT lethal,TDP1 cell noCPT,DT40 TDP1 CPT
COc1cccc(-c2ccc3ncnc(NCCc4c[nH]c5ccc(OC)cc45)c3c2)c1,nt,nt,nt,nt,20.6µM,23.1µM
CCN(CC(=O)Nc1cc(S(=O)(=O)N2CCCCC2)ccc1Cl)Cc1ccccc1,i,i,i,i,18µM,16µM
CCCCOCCCNC(=O)C[C@@H]1C[C@@]2(C(=O)OCC)CCC=C2N(Cc2cccc3ccccc23)C1=O,-67,?,nt,?,18µM,21µM
CC(C)(C)S(=O)(=O)N1C[C@@H]2CC/C=C\C/C=C\2[C@H]1CCO,i,i,i,i,8.2µM,13µM
COc1cccc(CNC(=O)CSc2cc(C)[nH]c(=O)n2)c1,nt,nt,nt,nt,i,i
CSc1nc2ccccc2cc1/C=C(\C#N)c1ccc(Cl)c(Cl)c1,i,i,i,i,?,?
CCCn1c(N)c(N(CCOC)C(=O)Cc2ccc(S(=O)(=O)N3CCOCC3)s2)c(=O)[nH]c1=O,i,i,i,i,i,i
O=C(N=Nc1c(O)[nH]c2ccc(F)cc12)c1ccc(NS(=O)(=O)c2cccs2)cc1,i,i,i,i,i,i
Cc1ccc(Cc2c(C)nc3nc(SCC(=O)NCc4ccco4)nn3c2C)cc1,i,2.59µM,i,?,4.61µM,3.26µM
c1ccc(COc2ncnc3c2ncn3CCCN2CCN(Cc3cccc4ccccc34)CC2)cc1,i,?,nt,16µM,9.2µM,?

# Compound activity: PubChem, National Center for Advancing Translational Sciences (NCATS)
